# This is a sample that favours compounds with a hit; in the whole collection about 8.7% have one here.
# Sfp PPTase inh: qHTS Assay for Inhibitors of Bacillus subtilis Sfp phosphopantetheinyl transferase (PPTase). Biochemical Sfp PPTase activity, qHTS. Potency, µM, actives largely listed as inhibitors. 310,000 compounds, 3.5% hits. AID 1490, 2009;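 note: the enzyme is Sfp with the accession as filed and its product quenches rhodamine fluorescence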
#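 Reaction rates are the 30-min fluorescence difference (ex 525, em 598 nm) in wells containing 15 nM Sfp, 5 uM rhodamine-CoA and 12.5 uM BHQ-2-YbbR at pH 7.6 with 10 mM MgCl2.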
# G9a block: qHTS Assay for Inhibitors of Histone Lysine Methyltransferase G9a; 350,000 compounds, 8.8% hits; Potency, µM (series often up to 102 µM), actives largely listed as inhibitors; G9a H3K9 monomethylation, AlphaScreen, 2 h; note: nearly all actives have a fitted effect of over 75% in size
# Target sequence (Q96KQ7 913-1193 limits assumed): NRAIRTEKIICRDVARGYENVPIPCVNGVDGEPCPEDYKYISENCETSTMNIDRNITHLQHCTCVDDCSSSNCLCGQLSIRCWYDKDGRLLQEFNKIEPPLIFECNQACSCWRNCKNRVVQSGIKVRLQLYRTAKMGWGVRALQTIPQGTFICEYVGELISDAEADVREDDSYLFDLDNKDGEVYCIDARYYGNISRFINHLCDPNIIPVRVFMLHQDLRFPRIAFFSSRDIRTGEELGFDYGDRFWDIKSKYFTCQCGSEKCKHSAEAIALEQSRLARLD
#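 Signal arises when biotinylated H3K9 peptide, once monomethylated, bridges streptavidin donor and antibody-captured acceptor beads. Enzyme at 20 nM was preincubated 15 min with test compounds; peptide 500 nM and SAM 20 uM then reacted for 2 h.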
# BAZ2B inh: qHTS Assay for Inhibitors of BAZ2B | Bromodomain adjacent to zinc finger domain protein 2B (Homo sapiens), Q9UIF8 | AlphaScreen BAZ2B-H3K14Ac peptide displacement | Potency, µM (doses to about 114 µM), most hits filed as inhibitors | 360,000 compounds, 4.4% hits | AID 504333, 2011; note: nearly all actives have a fitted effect of over 60% in size
#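 Complex of BAZ2B and biotin-H3K14Ac (50 nM apiece) forms over 30 min at RT, then faces library compounds up to 110 uM for another 30 min; AlphaScreen beads added, 20 min dark incubation, luminescence read.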
# 12-LOX inh: Primary qHTS assay for inhibitors of human arachidonate 12S-lipoxygenase (ALOX12): Round 2. Polyunsaturated fatty acid lipoxygenase ALOX12 (Homo sapiens), P18054. purified 12hLO, xylenol orange hydroperoxide absorbance. Potency, µM (highest dose often 108 µM), usual class: inhibitors. 580,000 compounds, 1.1% hits. AID 1671190, 2021
#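 Purified human 12hLO at 150 nM in 25 mM Hepes, 0.01% Triton X-100, pH 7.0, preincubated 15 min at room temperature with compound. Reaction started with 40 uM arachidonic acid, 30 min at room temperature. Hydroperoxide measured by Fe-xylenol orange, 573/405 nm absorbance ratio.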
# HP1b chromo inh: HTS for Inhibitors of HP1-beta Chromodomain Interactions with Methylated Histone Tails; Chromobox protein homolog 1 (Homo sapiens), P83916; AlphaScreen HP1-beta / biotin-H3K9me3 peptide binding; Potency, µM (doses to about 114 µM), most hits filed as inhibitors; 390,000 compounds, 0.56% hits; AID 540317, 2011; note: nearly all actives have a fitted effect of over 70% in size
# Target sequence (P83916 whole entry, looked up): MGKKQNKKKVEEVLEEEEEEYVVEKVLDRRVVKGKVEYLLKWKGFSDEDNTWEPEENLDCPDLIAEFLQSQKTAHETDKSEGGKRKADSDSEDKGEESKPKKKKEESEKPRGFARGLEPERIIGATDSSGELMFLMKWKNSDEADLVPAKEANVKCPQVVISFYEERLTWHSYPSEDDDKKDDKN
#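 AlphaScreen: HP1-beta (50 nM) preformed 30 min with biotin-H3(1-18)K9me3 peptide (50 nM) in PBS pH 7.4, 0.01% Tween-20. Compound added for 30 min at RT, then streptavidin donor/nickel chelate acceptor beads (10 ug/mL) for 30 min.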
# JMJD2A Tudor: qHTS Assay for Inhibitors of JMJD2A-Tudor Domain | Lysine-specific demethylase 4A (Homo sapiens), O75164 | AlphaScreen JMJD2A-Tudor / H3K4me3 peptide binding | Potency, µM (top dose mostly 114 µM), most hits filed as inhibitors | 390,000 compounds, 4.4% hits; note: nearly all actives have a fitted effect of over 50% in size
# Hits are given with their value; n = inactive; u = inconclusive; x = not tested or not shown; ! = repeats disagree; [ ] = another dose, or the depositor's remark. Calls come from the whole dose curve; as a rule, active = well fitted curve in the direction sought with a large enough effect; inconclusive = small, poorly fitted or top-dose-only effect, or another doubt; inactive = no such curve, though single readings can be large; an effect the other way counts as inactive or inconclusive.
SMILES,Sfp PPTase inh,G9a block,BAZ2B inh,12-LOX inh,HP1b chromo inh,JMJD2A Tudor
COc1ccc(-n2cc(CNCCc3ncc(C)[nH]3)c(-c3ccccc3Cl)n2)cc1,n,35.5µM,u,n,n,n
COc1cc(CNc2nc3c(C)cc(C)cc3s2)ccc1O,n,45µM,50µM,u,n,u
COc1ccc(-c2nc(C#N)c(N3CCN(C(=O)c4cccs4)CC3)o2)cc1,x,x,x,n,x,x
CCn1cc(-c2nc3cc(S(=O)(=O)NC(C)C)ccc3n2C(C)C)c(C)n1,x,x,x,n,x,x
COc1ccc(-c2cc(N3CCCN(C(=O)c4ccc(OC)cc4OC)CC3)n[nH]2)cc1,x,x,x,n,x,x
O=C1/C(=C/c2ccco2)SC(=S)N1c1cccnc1,31.6µM,x,10µM,39.8µM,15.8µM,8.91µM
COc1ccc(-c2csc(Cc3nnc(N4CCOCC4)n3-c3ccccc3)n2)cc1OC,n,u,u,n,n,63µM
CC(C)CCn1c(O)c(N=NC(=O)Cn2ccc(C(F)(F)F)n2)c2ccccc21,n,n,n,n,n,50µM
CCOC(=O)C(O)(c1ccc(N(C)C(C)=O)cc1)C(F)(F)F (stereo unspecified),x,x,x,n,x,x
Cc1cc(C)c(/C=C/c2onc(C)c2S(=O)(=O)N2CCC(C(=O)N3CCN(c4ccccc4)CC3)CC2)c(C)c1,x,n,n,u,n,22µM
O=C1O[C@H](CN2CCOCC2)CN1/N=C\c1ccc([N+](=O)[O-])o1,n,n[5.15 µM],x,x,x,x
Cc1sc(NC(=O)Nc2ccccc2)c(C(N)=O)c1C,20µM,8.91µM,n,u,u,n
COc1ccccc1N=C1SCC(=O)N1c1ccccc1OC,4.5µM,28µM,n,u,u,n
COC(=O)c1sccc1NC(=O)CN1CCN(c2ccc(F)cc2)CC1,n,45µM,u,n,n,u
O=C(O)C(c1c[nH]c2cc(Cl)ccc12)N1CCN(C/C=C/c2ccccc2)CC1 (stereo unspecified),x,x,x,45µM,x,x
COc1ccc(CNC(=O)COC(=O)c2cc(-c3ccc(Cl)s3)nc3ccccc23)cc1,n,u,n,n,n,n
Cc1cc(C)cc(N2CC(c3nc(-c4ccccc4)no3)CC2=O)c1 (stereo unspecified),x,x,x,n,x,x
O=C(NC(=S)NCc1ccccc1)c1ccc2c(c1)OCO2,n,u,n,16µM,u,n
Cc1ccc2[nH]c(=O)c(CN(Cc3cccs3)S(=O)(=O)c3ccc4c(c3)OCCO4)cc2c1,n,1µM,n,n,n,n
Cc1ccc(OCCCCCN2CCOCC2)cc1,n,n,n,n,n,n
Fc1ccccc1NC(=S)NC1CC1,x,x,x,n,x,x
Cc1ccc(NCc2nnc(SCC(=O)Nc3ccccc3)n2CC2CCCO2)c(C)c1 (stereo unspecified),n,n,u,n,n,56µM
Cc1ccc(NC(=O)CCC(=O)OCc2ccc(Br)cc2)cc1,n,n,n,n,n,79.4µM
CCOc1ccc(Cl)cc1S(=O)(=O)NCc1ccccn1,n,n,n,n,n,n[11.4 µM]
COc1ccc(-c2oc3cccnc3c2C#CCO)cc1,n,50.1µM,n,x,n,n
SMILES,Sfp PPTase inh,G9a block,BAZ2B inh,12-LOX inh,HP1b chromo inh,JMJD2A Tudor
CN1CCN(CCCCOc2ccccc2C=O)CC1,25µM,x,22µM,u,u,4µM
COc1ccc(C2NC(=O)NC3=C2CCc2ccccc23)cc1 (stereo unspecified),u,u,n,x,n,n
CCN1CCN(C(=O)NC(c2ccc(C)c(F)c2)C(Cl)(Cl)Cl)CC1 (stereo unspecified),x,x,x,n,x,x
CC1CCCN(C/C=C/c2ccccc2[N+](=O)[O-])C1 (stereo unspecified),n,n,n,n,n,n
Cc1ccc(NC(=O)N2CCCc3ccccc32)cc1,n,n,n,n,n,n
COc1ccc(-n2nnnc2C(C2CC2)N2CCN(C/C=C/c3ccccc3)CC2)cc1 (stereo unspecified),x,x,x,40µM,x,x
CCC(CC)C1C(C#N)=C(N)SC(N)=C1C#N,n,u,n,n,n,u
CCn1c(=O)c(=O)[nH]c2cc(C(=O)NC3CCCC3)ccc21,n,n,n,u,n,13µM
COc1ccc2c(c1)nc(SCC(=O)c1cccs1)n2C,89µM,45µM,n,n,n,79µM
COc1ccc(-c2cc(=O)c3c(ccc4ccccc43)o2)cc1,x,x,x,n,x,x
Cc1ccc(CNc2nc3c([nH]2)c(=O)n(C)c(=O)n3C)cc1,n,44.7µM,n,n,n,n
Cc1ccc(NC(=O)CNc2ccccc2N2CCCC2=O)cc1S(=O)(=O)N1CCOCC1,x,45µM,n,u,n,n
O=C(O)Cc1ccc(C(=O)CSc2ccccc2)s1,n,56µM,50µM,n,n,56µM
C[C@@H]1NC(=O)c2cc([N+](=O)[O-])cc(I)c2OCC[C@@H](C(=O)NC(CC(=O)O)C(N)=O)NC(=O)[C@H](CCC(=O)O)NC1=O (stereo partly specified),n,35.5µM,n,x,n,u
COc1ccc(-c2cc(=O)n(-c3ccc([N+](=O)[O-])cc3)[nH]2)cc1,n,10µM,39.8µM,u,u,56.2µM
CCSc1oc(-c2ccc(F)cc2)nc1S(=O)(=O)c1ccc(C)cc1,x,18µM,n,40µM!,n,n
C#CCOCCOCCOCCNc1nc(N2CCN(C(=O)C([C@@H](C)CC)n3cc(C(N)COC(=O)C(F)(F)F)nn3)CC2)nc(N2CCN(C(=O)C([C@@H](C)CC)n3cc(C(N)CC(C)C)nn3)CC2)n1 (stereo partly specified),x,x,x,u,n,79µM
O=C(Nc1sc2c(c1C(=O)O)CCCCC2)c1ccco1,n,n,x,n,n,n
Cc1ccc(SCC(=O)c2ccc(CC(=O)O)s2)cc1,n,x,50µM,n,n,u
CN(C)C[C@@H]1CN(Cc2ccccc2)C[C@H]1NC(=O)c1nccn1C,x,x,x,n,x,x
CN1C(=O)/C(=C/c2cn(CC(=O)N3CCCCC3)c3ccccc23)c2ccccc21,n,11µM,u,x,x,x
Cc1ccc(C2/C(=C(/O)c3ccccc3)C(=O)C(=O)N2CCN2CCOCC2)o1 (stereo unspecified),n,u,n,n,n,n
O=C(NCc1ccc(Cl)nc1)c1ccc2ccnn2c1,x,x,x,n,x,x
O=C(NCCC1CCCC1)c1cccs1,n,n,n,n,n,n
